Compound activity from PubChem.
A selection: hits, their analogues and other compounds. The true share with any hit is near 2.4%.
PKM2 activator: activators of human pyruvate kinase M2; AID 1631; 0.34% of 260,000 active; purified PKM2, Kinase-Glo ATP luminescence, activation; response scale: 0% is enzyme alone, no compound; Potency, µM (series often up to 57.5 µM), for inactives: at the highest dose activation, usual class: activators; further: on the % scale 0 is the no-effect control and ±100 the full control effect; nearly all actives have a fitted effect of over 55% in size
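Purified hPK-M2 (>95% pure) converted ADP (0.1 mM final) to ATP with 0.5 mM PEP in 50 mM imidazole pH7.2, KCl, MgCl2, Tween 20, BSA; 1 h at room temperature. ATP detected by Kinase-Glo luminescence.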
Tb PFK block: T. brucei PFK enzyme inhibition. Potency, µM (titrated, usually from 57.5 µM), for inactives: at the top dose activity, negative = inhibition, usual class: inhibitors. T. brucei PFK, ADP-Glo luminescence. AID 485367. O15648. 0.17% of 330,000 active;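 further: 0% = uninhibited 1x PFK enzyme wells and -100% = no-enzyme wells; nearly all actives have a fitted effect of over 60% in size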
Target sequence (O15648 whole entry, looked up): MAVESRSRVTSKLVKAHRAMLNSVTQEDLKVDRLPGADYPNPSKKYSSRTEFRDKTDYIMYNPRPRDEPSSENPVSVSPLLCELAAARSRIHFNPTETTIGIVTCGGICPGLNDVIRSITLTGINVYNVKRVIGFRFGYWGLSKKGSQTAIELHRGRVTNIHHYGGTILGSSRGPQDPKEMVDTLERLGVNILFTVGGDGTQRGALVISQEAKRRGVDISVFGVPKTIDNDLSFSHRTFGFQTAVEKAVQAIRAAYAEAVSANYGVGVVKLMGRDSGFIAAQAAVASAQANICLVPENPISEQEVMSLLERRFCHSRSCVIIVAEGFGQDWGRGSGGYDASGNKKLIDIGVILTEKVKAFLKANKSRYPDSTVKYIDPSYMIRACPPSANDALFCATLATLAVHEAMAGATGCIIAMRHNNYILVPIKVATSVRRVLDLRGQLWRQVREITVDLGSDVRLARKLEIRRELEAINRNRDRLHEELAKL
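PFK 1.25 nM, F6P 0.5 mM, ATP 0.1 mM, 0.1 M TEA pH 8.0, 5 mM MgCl2, 0.01% Tween20, 0.1% BSA; 45 min RT. ADP-Glo readout. qHTS titration up to 57 uM; curves fitted, compounds curve-classed.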
Rango release inh: prevents RanGTP from dissociating the Rango-importin beta complex; O95149+P62826; Biochemical FRET Rango-importin beta, RanGTP-induced dissociation; Potency, µM (series often up to 46.1 µM), inactives show top-dose activity change, negative = inhibition; AID 540253; 0.071% of 340,000 active; calls by dose curve; further: % of control where 0% means no effect; nearly all actives have a fitted effect of over 45% in size
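Rango FRET biosensor (snurportin-1 IBB flanked by N-terminal EYFP and C-terminal CFP10) at 0.1 uM, with 0.25 uM importin beta in PBS, 1mM DTT, 0.02% Tween-20, 0.1% BSA. 0.6 uM Ran, 2mM GTP and 0.2 uM RCC1 were then added for 45 min at room temperature. Inhibition read as loss of FRET rise.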
Tb PGK inh: T. brucei PGK inhibition | P07378 | PGK/GAPDH coupled, Kinase-Glo luminescence, 60 min | Potency, µM (titrated, usually from 57.5 µM), inactives show at the highest dose activity change, negative = inhibition, most hits filed as inhibitors | 0.043% of 380,000 active; further: on the % scale 0 is the no-effect control and ±100 the full control effect; nearly all actives have a fitted effect of over 60% in size
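Recombinant glycosomal PGK reaction used 1,3-bisphosphoglycerate generated in-well by GAPDH (100nM final) in 100mM TEA pH 7.6, 5mM MgCl2, 0.01% Tween-20. After 60 minutes at room temperature, ATP was read by Kinase-Glo Plus luminescence end-point.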
ELG1 repair inh: inhibitors of ELG1-dependent DNA repair in HEK293T cells. Potency, µM (top dose mostly 46.1 µM), for the others: at the top dose activity change, negative = inhibition, actives largely listed as inhibitors. HEK293T ELG1-luciferase reporter, luminescence, 16 h; DNA damage induced by 5-fluorouridine. 2.3% of 330,000 active. AID 504467; further: on the % scale 0 is the no-effect control and ±100 the full control effect; nearly all actives have a fitted effect of over 55% in size
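Quantitative HTS, concentration-response format. 2,000 cells/well co-treated with 5-fluorouridine and compound, 16 hr in 5% CO2 at 37 °C; ONE-Glo luminescence read after 30 min.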
Rango complex inh: prevents formation of the Rango-importin beta complex; Q14974; Potency, µM (highest dose often 92.2 µM), without a hit: at the highest dose inhibition of complex formation; AID 540263; Rango CFP/YFP FRET sensor + importin beta, 45 min; 0.031% of 340,000 active; calls by dose curve;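 further: 0% = DMSO wells and 100% = buffer wells lacking importin beta; nearly all actives have a fitted effect of over 15% in size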
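FRET biosensor (snurportin 1 IBB flanked by EYFP and cerulean), 50 nM, with compound 5 min, then 0.125 microM importin beta in PBS, 1 mM DTT, 0.02% Tween-20, 0.1% BSA. CFP/YFP ratio read after 45 min at room temperature; pre-read flags interference.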
* marks the source's active call; other numbers are inactive results. Unless noted, the call rests on the fitted dose curve; in most records, active means well fitted curve in the direction sought with a large enough effect; inconclusive means small, poorly fitted or top-dose-only effect, or another doubt; inactive means no such curve, though single readings can be large; an effect the other way counts as inactive or inconclusive. Potency means the concentration at half of the fitted maximal effect.

Screening C[C@@H]1CN([C@@H](C)CO)C(=O)CCCn2nncc2CO[C@@H]1CN(C)C(=O)Nc1cccc(Oc2ccccn2)c1 returned Tb PGK inh 2.2%.
Cc1ccc(C(=O)N2CCC(C(=O)c3c(C)cc(C)cc3C)CC2)cc1 was read as Tb PFK block -0.7%, Rango release inh -10.8%, Tb PGK inh 7.2%, ELG1 repair inh 16.4µM* and Rango complex inh 0.6%.
COc1cc(C(=O)Nc2sc3c(c2C(=O)O)CCC(C)C3)cc(OC)c1OC (stereo not drawn) was read as Tb PFK block -9.3%, Rango release inh -18.3%, Tb PGK inh -3.8%, ELG1 repair inh 2.91µM* and Rango complex inh 0.1%.
For O=C1C(NS(=O)(=O)c2cccs2)=C(N2CCN(Cc3ccccc3)CC2)C(=O)c2ccccc21 the results were PKM2 activator -8.4%, Tb PFK block 1.6%, Rango release inh -13.0%, Tb PGK inh -3.5%, ELG1 repair inh 23.1µM* and Rango complex inh inconclusive.
`C=CC[C@H](CC(=O)N(CCO)Cc1ccccc1)C(=O)N[C@H](COC(=O)[C@H](CC=C)CC(=O)OC(C)(C)C)Cc1c[nH]c2ccccc12` gave Tb PFK block -0.5%, Rango release inh 17.2%, Tb PGK inh 10.0%, ELG1 repair inh 20.6µM* and Rango complex inh 0.3%.
`O=C(N/N=C/c1ccco1)c1cc(C2CC2)nc2ccccc12` gave PKM2 activator -13.1%, Tb PFK block 1.5% and ELG1 repair inh -2.0%.
`Cc1c(C(=O)N(C)Cc2ccccc2)sc2nc(-c3ccc(F)cc3)cn12` gave Tb PGK inh -9.1%.
For Cc1cc(C)cc(-n2c(SCC(=O)N3CCCCCC3)nc3c([nH]c4ccccc43)c2=O)c1 the results were Tb PGK inh -0.3%.
For CC(C)(C)N1C(=O)[C@H]2[C@@H](c3ccc(Br)cc3)N3C(=O)N(c4ccccc4)C(=O)[C@@]3(C)[C@H]2C1=O the results were PKM2 activator 0.8%, Tb PFK block -0.7%, Rango release inh -0.7%, Tb PGK inh -0.5%, ELG1 repair inh 10.7% and Rango complex inh 0.0%.
Cc1ccc2nc(C)c3c(c2c1)N(c1ccc(F)cc1)CC3 was read as PKM2 activator -5.1%, Tb PFK block -1.9%, Rango release inh 1.1%, Tb PGK inh 3.7%, ELG1 repair inh inconclusive and Rango complex inh 1.4%.
`NC(=S)Cc1ccc(Cl)cc1Cl` gave PKM2 activator 0.7%, Tb PFK block 0.9%, Rango release inh 17.5%, Tb PGK inh -4.0%, ELG1 repair inh -4.4% and Rango complex inh 6.1%.
`COc1ccc(Cc2nnc(SCC(=O)Nc3ccccc3C#N)o2)cc1` gave PKM2 activator 1.0%, Tb PFK block -2.0%, Rango release inh -5.0%, Tb PGK inh -2.3%, ELG1 repair inh 11.9% and Rango complex inh -0.2%.
Screening CC(=O)N(C1=C(N)C(=O)c2ccccc2C1=O)c1ccccc1 returned Tb PFK block -1.8%, Rango release inh 5.2%, ELG1 repair inh 18.3µM* and Rango complex inh -2.8%.
`CCOC(=O)c1ccc(NC(=O)Nc2nncs2)cc1` gave Tb PGK inh 7.8%.
For CC(C)(C)OC(=O)NC1CC2CCCC(C1)N2Cc1ccccc1 (stereo not drawn) the results were PKM2 activator -2.4%, Tb PFK block 1.4%, Rango release inh -3.7%, Tb PGK inh -0.9%, ELG1 repair inh 4.5% and Rango complex inh 5.2%.
O=C(NCc1cccnc1)/C(=C\c1ccc(-c2ccc(Cl)c(Cl)c2)o1)S(=O)(=O)c1ccccc1 was read as PKM2 activator 9.7%, Tb PFK block -2.8%, Rango release inh 0.6%, Tb PGK inh -5.7%, ELG1 repair inh 7.31µM* and Rango complex inh inconclusive.
COc1ccc(CCNc2cc(N3CCN(C(=O)c4ccccc4F)CC3)ccc2[N+](=O)[O-])cc1OC was read as PKM2 activator -1.1%, Tb PFK block 3.1%, Rango release inh 12.1%, Tb PGK inh -1.5%, ELG1 repair inh 4.11µM* and Rango complex inh 4.5%.
CSc1nc(NCCOCCO)c2sc3nc(-c4ccco4)c4c(c3c2n1)CCC4 was read as PKM2 activator 22.4µM*, Tb PFK block inconclusive, Rango release inh -17.6%, Tb PGK inh -4.8%, ELG1 repair inh -18.4% and Rango complex inh inconclusive.
`CCOc1cc(/C=N/NC(=O)c2ccccc2-n2cccc2)ccc1O` gave Tb PFK block -5.9%, Rango release inh -9.4%, Tb PGK inh -4.7%, ELG1 repair inh inconclusive and Rango complex inh 3.3%.
For Cc1cc(C(=O)COC(=O)c2cccc(NS(C)(=O)=O)c2)c(C)n1CC1CCCO1 (stereo not drawn) the results were Tb PFK block 5.0%, Rango release inh -10.3%, Tb PGK inh -6.3%, ELG1 repair inh inconclusive and Rango complex inh -0.7%.
Cc1ccc(S(=O)(=O)N2CCCC(C(=O)N3CCN(c4ccccc4)CC3)C2)cc1 (stereo not drawn) was read as PKM2 activator 0.1%, Tb PFK block 1.4%, Rango release inh 12.6%, Tb PGK inh 0.7%, ELG1 repair inh 20.6µM* and Rango complex inh inconclusive.
COc1ccc(S(=O)(=O)Cc2ccc(C(=O)NCc3cccnc3)o2)cc1 was read as PKM2 activator -11.3%, Tb PFK block -0.4%, Rango release inh 14.2%, Tb PGK inh inactive, ELG1 repair inh 14.6µM* and Rango complex inh -1.1%.
Screening Cc1ccccc1Cn1c(C(=O)O)c(CNCc2cccc(F)c2)c2ccccc21 returned Tb PGK inh -0.9%.
For C=C1/C=C(\C)C(C)(O)CC(O)CC(=O)C(O)C(O)C(C)CC(C)OC(=O)/C(C)=C/CC/C=C/C(OC)C(O)CC(C)C1 (stereo not drawn) the results were Tb PFK block -1.8%, Rango release inh 5.4%, Tb PGK inh 1.8%, ELG1 repair inh 14.6µM* and Rango complex inh -0.5%.
